Assay results: PubChem BioAssay (Tox21)
Records with an inconclusive call do not appear. A number with no mark means an inactive call. Calls of active or inactive are those of the source. Calls follow the shape of the dose curve; as a rule, active = well fitted curve in the direction sought with a large enough effect in the repeat runs; inconclusive = weak or mixed curves; inactive = no such curve, though single readings can be large; an effect the other way counts as inactive or inconclusive.

Tested on: not listed separately
Experiment: qHTS assay to identify small molecule antagonists of the constitutive androstane receptor (CAR) signaling pathway - cell viability counter screen (AID 1224837); also: nearly all actives have a fitted effect of over 45% in size; also: potency is read from the fitted curve at half-maximal effect
Conditions: HepG2-CYP2B6-hCAR viability, CellTiter-Fluor, 23 h, co-treated with 50 nM CITCO; series mostly up to 92.4 µM; activity change, negative = cytotoxicity: at the top concentration
Summary of the method: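 Multiplexed cytotoxicity read-out for the CAR antagonist screen: double-stable HepG2-CYP2B6-hCAR cells co-treated with 50 nM CITCO (final) and compound over 15 concentrations, incubated 23 hr, then assessed by CellTiter-Fluor fluorescence.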
% is scaled to controls: 0 for no effect and ±100 for the full control effect.

Row | SMILES | activity change, negative = cytotoxicity | Potency
1 | CN(C)C(=O)NC1(c2ccccc2)CCN(CC[C@@]2(c3ccc(F)c(F)c3)CN(C(=O)c3ccccc3)CCO2)CC1 | -15.7% | 
2 | O=C(O)C1(C(=O)O)CCC1.[NH2-].[NH2-].[Pt+2] | -2.91% [at 42.5 µM] | 
3 | CC/C=C\CCOC(=O)CC | 5.49% | 
4 | C=C(C)C(=O)OCCO | -0.979% | 
5 | CCOc1ccc(O)cc1 | -0.885% | 
6 | Cn1c(=O)cc(Oc2ccc(F)cc2F)c2cnc(NCC(C)(C)O)nc21 | -3.71% | 
7 | CCOc1ccc(N=Nc2ccc(/C=C/c3ccc(N=Nc4ccc(OCC)cc4)cc3S(=O)(=O)O)c(S(=O)(=O)O)c2)cc1 |  | 21.4 µM (active)
8 | CCCCCCCCCCCc1ccccc1 | -4.09% | 
9 | Nc1ccc(S(=O)(=O)Nc2ccccc2)cc1 | 1.62% [at 42.5 µM] | 
10 | C=CC(=O)OCCOc1ccccc1 | -8.41% | 
11 | C/C=C/C=C/CO | -0.685% | 
12 | CCCCCCCCCCCCCCOS(=O)(=O)O | -15% | 
13 | O=S(=O)(Oc1ccc(Cl)cc1)c1ccccc1 | 4.62% | 
14 | CCCCO | -1.02% | 
15 | CC(=O)[O][Al] | 4.59% | 
16 | CN1CCN(C(c2ccccc2)c2ccccc2)CC1 | -9.93% [at 42.5 µM] | 

Row | SMILES | activity change, negative = cytotoxicity | Potency
17 | OC(C#CCN1CCCC1)(c1ccccc1)c1ccccc1 | -14.6% [at 42.5 µM] | 
18 | Cc1cccc(Nc2ccccc2)c1 | 0.578% | 
19 | Cc1ccc(C(=O)Oc2ccc(C(O)CNC(C)(C)C)cc2OC(=O)c2ccc(C)cc2)cc1 (stereo not drawn) | -0.162% [at 42.5 µM] | 
20 | Nc1cc(C(=O)O)c(O)c(S(=O)(=O)O)c1 | 14.4% | 
21 | CC(=O)OC[C@H]1O[C@@H](n2ncc(=O)[nH]c2=O)[C@H](OC(C)=O)[C@@H]1OC(C)=O | -15.4% [at 42.5 µM] | 
22 | Cc1[nH]c(C)c(Cl)c(=O)c1Cl | 8.34% [at 19 µM] | 
23 | CN1C[C@H]2c3ccccc3Oc3ccc(Cl)cc3[C@@H]2C1 | 2.7% [at 42.5 µM] | 
24 | CCCCC(CC)CN1C(=O)C2C3C=CC(C3)C2C1=O (stereo not drawn) | -7.55% | 
25 | O=C1OC(=O)C2C3C=CC(C3)C12 (stereo not drawn) | -7.6% | 
26 | CC(=O)NO | 3.09% [at 42.5 µM] | 
27 | O=CC1CC=CCC1 (stereo not drawn) | -0.955% | 
28 | CN(Cc1ccc(C(C)(C)C)cc1)Cc1cccc2ccccc12 | 13.1% [at 42.5 µM] | 
29 | CC(C)Cc1ccc(C(C)C(=O)OCc2ccccn2)cc1 (stereo not drawn) | 11.1% [at 42.5 µM] | 
30 | CCCCC/C=C\C/C=C\CCCCCCCC(=O)NC(C)c1ccccc1 (stereo not drawn) | -3.19% [at 42.5 µM] | 
31 | O=[N+]([O-])c1ccc2[nH]ncc2c1 | 2.69% | 
32 | NCC(=O)CCC(=O)O | 0.764% [at 42.5 µM] | 

Target: Nuclear receptor subfamily 1 group I member 3 (Homo sapiens) (UniProt Q14994)
Experiment: qHTS assay to identify small molecule antagonists of the constitutive androstane receptor (CAR) signaling pathway (AID 1224838); also: nearly all actives have a fitted effect of over 40% in size
Conditions: HepG2-CYP2B6-hCAR luciferase, CITCO-stimulated, 24 h; series mostly up to 92.4 µM; activity, negative = inhibition: at the top concentration
Summary of the method: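 Compounds were titrated across 15 concentrations onto HepG2 cells double-stably expressing hCAR and a CYP2B6-2.2kb reporter, together with 50 nM CITCO (final). After 24 h at 37 C, luciferase activity was measured by luminescence.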

Chain of Nuclear receptor subfamily 1 group I member 3 (Homo sapiens) (Q14994 whole entry, looked up): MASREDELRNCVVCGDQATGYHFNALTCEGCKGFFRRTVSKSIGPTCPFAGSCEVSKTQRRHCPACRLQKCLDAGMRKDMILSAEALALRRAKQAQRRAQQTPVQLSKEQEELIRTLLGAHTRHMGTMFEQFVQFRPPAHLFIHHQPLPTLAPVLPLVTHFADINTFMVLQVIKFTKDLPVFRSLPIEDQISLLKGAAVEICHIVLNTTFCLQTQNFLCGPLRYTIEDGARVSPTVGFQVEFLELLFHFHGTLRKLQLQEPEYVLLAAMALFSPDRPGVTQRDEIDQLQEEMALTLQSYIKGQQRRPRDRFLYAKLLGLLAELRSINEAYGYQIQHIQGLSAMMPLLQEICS

Row | SMILES | activity, negative = inhibition
33 | O=C(O)C1(C(=O)O)CCC1.[NH2-].[NH2-].[Pt+2] | 2.44% [at 42.5 µM]
34 | C=C(C)C(=O)OCCO | -17.2%
35 | CCOc1ccc(O)cc1 | 9.62%
36 | Cn1c(=O)cc(Oc2ccc(F)cc2F)c2cnc(NCC(C)(C)O)nc21 | 44.4%
37 | CCCCCCCCCCCc1ccccc1 | -3.34%
38 | Nc1ccc(S(=O)(=O)Nc2ccccc2)cc1 | 0.639% [at 42.5 µM]
39 | CCCCCCCCCCCCCCOS(=O)(=O)O | -6.53%
40 | Cc1cccc(Nc2ccccc2)c1 | 33.2%
41 | CC(C)C[C@H]1C(=O)N2CCC[C@H]2[C@]2(O)O[C@](NC(=O)[C@@H]3C=C4c5cccc6[nH]c(Br)c(c56)C[C@H]4N(C)C3)(C(C)C)C(=O)N12 | 62.6% [at 42.5 µM]
42 | Nc1cc(C(=O)O)c(O)c(S(=O)(=O)O)c1 | -3.6%
43 | CC(=O)OC[C@H]1O[C@@H](n2ncc(=O)[nH]c2=O)[C@H](OC(C)=O)[C@@H]1OC(C)=O | -8.78% [at 42.5 µM]
44 | CN1C[C@H]2c3ccccc3Oc3ccc(Cl)cc3[C@@H]2C1 | 52.9% [at 42.5 µM]
45 | CCCCC(CC)CN1C(=O)C2C3C=CC(C3)C2C1=O (stereo not drawn) | 3.68%
46 | CC(=O)NO | 26.6% [at 42.5 µM]
47 | O=CC1CC=CCC1 (stereo not drawn) | -2.4%
48 | CN(Cc1ccc(C(C)(C)C)cc1)Cc1cccc2ccccc12 | 35.8% [at 42.5 µM]
